Results from PubChem BioAssay (NCATS).
Values joined by “and” are separate entries in the source; they are usually repeats but may differ in a detail not shown here. Equal values may be shown once. Records with an inconclusive call do not appear. Active and inactive are the calls of the source. Unless noted, the call rests on the fitted dose curve; in most records, active means well fitted curve in the direction sought with a large enough effect; inconclusive means small, poorly fitted or top-dose-only effect, or another doubt; inactive means no such curve, though single readings can be large; an effect the other way counts as inactive or inconclusive.

What was measured:
[1] = Cellular Toxicity (caspase-3) N2a (AID 665); details: N2a cells, luminescence, normalized: DMSO 0%, 10 µM staurosporine 100%; series mostly up to 92.2 µM;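 further: compound exposure lasted 16 h at 37 °C before readout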
Procedure, shortened: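 Caspase-3/7 activation, measured as increased luminescence from aminoluciferin release, is quantified in mouse N2a cells exposed to compounds for 16 h. Values are normalized to DMSO and 10 uM staurosporine, with AC50 derived by Hill modelling.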

[2] = Cellular Toxicity (caspase-3) NIH 3T3 (AID 666); details: NIH 3T3 caspase-3 activation, apoptosis/toxicity, 0% DMSO, 100% is 100 µM tamoxifen; series mostly up to 92.2 µM;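 further: caspase signal read after 16 h compound exposure; 0% = DMSO basal and 100% = 100 µM tamoxifen stimulation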
Procedure, shortened: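 Cells were plated at 1000 per well and incubated 5 hr at 37°C, then compound was added for 16 hr. Caspase-Glo 3/7 reagent followed for 20 min at room temperature before luminescence was read.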

[3] = Cellular Toxicity (caspase-3) Renal Proximal Tubule (AID 667); details: renal proximal tubule cells, primary cells freshly taken from rat, solvent-only wells 0%, staurosporine 100%; series mostly up to 91.7 µM;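 further: cells exposed to compound for 16 hours at 37 °C before detection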
Procedure, shortened: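 In qHTS format, rat primary proximal tubule cells seeded at 1000 per well are exposed to compounds for 16 hours at 37 °C. An increase in Caspase-Glo 3/7 luminescence indicates caspase activation.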

[4] = Cell Viability - LYMP2-001 (AID 921); details: LYMP2-001 lymphoblastoid cell viability; series mostly up to 92.2 µM;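 further: cells exposed to compound for 24 h at 37 °C; 0% = DMSO only and full inhibition = tetraoctylammonium bromide control wells; nearly all actives have a fitted effect of over 70% in size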
Procedure, shortened: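 qHTS, 1536-well; lymphoblastoid cells, 24 hr compound, 37 C; ATP by CellTiter-Glo, 30 min RT; luminescence; Hill-fit AC50.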

[5] = MultiTox-Fluor Cytotoxicity Assay - LYMP1-001 - Dead Cells (AID 946); details: LYMP1-001 lymphoblastoid cells, dead-cell protease fluorescence; series mostly up to 92.2 µM;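 further: 0% = DMSO and 100% = tetraoctylammonium bromide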
Procedure, shortened: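 LYMP1-001 lymphoblastoid cells (2500/well) treated 16 h at 37 C. Dead-cell protease cleavage of bis-AAF-R110 read at Ex/Em 485/520. Normalized to DMSO and 15 uM tetraoctylammonium bromide; AC50 from Hill fits.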

[6] = MultiTox-Fluor Cytotoxicity Assay - LYMP1-001 - Live Cells (AID 947); details: LYMP1-001 lymphoblastoid cells, live-cell protease fluorescence viability; series mostly up to 92.2 µM;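 further: 0% = DMSO only and full inhibition = tetraoctylammonium bromide control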
[7] = Cell Viability - LYMP1-002 - Assay at 16 hr (AID 948); details: LYMP1-002 lymphoblastoid cell viability; series mostly up to 92.2 µM;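 further: 0% = DMSO alone and full effect = 92 µM tetraoctylammonium bromide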
Procedure, shortened: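 Acute cytotoxicity is scored as a concentration-dependent fall in intracellular ATP in a human lymphoblastoid line (LYMP1-002) after 16 hr compound exposure at 37 C, measured by luciferase luminescence.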

[8] = MultiTox-Fluor Cytotoxicity Assay - LYMP1-002 - Live Cells (AID 955); details: LYMP1-002 lymphoblastoid live-cell protease fluorescence viability; series mostly up to 46.1 µM; further: on the % scale 0 is the no-effect control and ±100 the full control effect
Procedure, shortened: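 Cells were seeded at 2500 per well and incubated 5 hr. Compounds were then added for 16 hr at 37 C, followed by MultiTox-Fluor reagent for 60 min at room temperature and fluorescence reading of viable-cell protease signal.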

[9] = MultiTox-Fluor Cytotoxicity Assay - LYMP1-002 - Dead Cells (AID 960); details: LYMP1-002 lymphoblastoid cells, dead-cell protease fluorescence; series mostly up to 46.1 µM;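 further: 0% = DMSO and 100% = tetraoctylammonium bromide; nearly all actives have a fitted effect of over 60% in size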
Procedure, shortened: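 Cells were plated, rested 5 hr, then treated with compound dilution series for 16 hr at 37 C. After adding substrate reagent and 60 min at room temperature, dead-cell protease fluorescence gave concentration-response curves fitted by the Hill equation.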

[10] = MultiTox-Fluor Cytotoxicity Assay - LYMP1-003 - Dead Cells (AID 961); details: LYMP1-003 lymphoblastoid cells, dead-cell protease fluorescence; series mostly up to 92.2 µM;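 further: 0% = DMSO and 100% = tetraoctylammonium bromide; nearly all actives have a fitted effect of over 70% in size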
Procedure, shortened: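 LYMP1-003 human lymphoblastoid cells (2500/well) exposed to compound 16 h at 37 C in complete medium; dead-cell protease read with bis-AAF-R110 fluorescence (Ex/Em 485/520) after 60 min at room temperature. Normalized to DMSO and 15 uM tetraoctylammonium bromide; AC50 from Hill fit.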

[11] = MultiTox-Fluor Cytotoxicity Assay - LYMP1-003 - Live Cells (AID 962); details: LYMP1-003 lymphoblastoid cells, MultiTox-Fluor live-cell protease fluorescence; series mostly up to 92.2 µM;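 further: 0% = DMSO only and full loss = 92 µM tetraoctylammonium bromide; cytotoxic hits lower the live-cell protease signal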
Procedure, shortened: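 Acute cytotoxicity is scored as a drop in live-cell protease activity in human lymphoblastoid LYMP1-003 cells after 16 hr compound exposure at 37 C. AC50 values come from Hill-equation modelling of concentration-response data.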

[12] = Cell Viability - LYMP1-003 - Assay at 24 hr (AID 963); details: LYMP1-003 lymphoblastoid cell viability; series mostly up to 92.2 µM;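 further: plate controls were DMSO only for no effect and tetraoctylammonium bromide positive control for full effect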
Procedure, shortened: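 Cytotoxicity is scored as a concentration-dependent fall in ATP-linked luciferase signal in human lymphoblastoid LYMP1-003 cells treated 24 hr at 37 C in complete culture medium.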

[13] = Cell Viability - LYMP1-003 - Assay at 40 hr (AID 964); details: LYMP1-003 lymphoblastoid viability; series mostly up to 92.2 µM; further: on the % scale 0 is the no-effect control and ±100 the full control effect; nearly all actives have a fitted effect of over 60% in size
Procedure, shortened: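 Luminescent ATP signal (CellTiter-Glo) served as the viability read-out after 40 hr compound treatment of human lymphoblastoid LYMP1-003 cells at 37 C. Decreases in ATP were fitted with the Hill equation to give AC50.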

[14] = Cell Viability - LYMP2-003 (AID 965); details: LYMP2-003 lymphoblastoid cell viability; series mostly up to 92.2 µM;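 further: cells exposed to compounds for 24 h before reading; 0% = DMSO only and full effect = 92 µM tetraoctylammonium bromide; nearly all actives have a fitted effect of over 50% in size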
Procedure, shortened: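 Acute cytotoxicity is scored as a concentration-dependent drop in intracellular ATP, measured by luciferase luminescence in human lymphoblastoid cells treated for 24 hours at 37 C. AC50 values derive from Hill-equation modelling.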

[15] = qHTS assay for small molecule agonists of the antioxidant response element (ARE) signaling pathway measured by Nrf2-dependant transcriptional activity (AID 720636; active means well fitted curve in the direction sought with a large enough effect in the repeat runs; an effect the other way counts as inactive or inconclusive;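 further: HepG2 cells with an ARE-driven luciferase reporter; % of control where 0% means no effect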); details: ARE-luc HepG2, Nrf2 luciferase reporter, 16 h; series mostly up to 92.4 µM
Procedure, shortened: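 ONE-Glo luminescence, read 30 min after reagent addition at room temperature, reflected ARE reporter activity in HepG2 cells that had been incubated with compound for 16 hr at 37 C in 1% dialyzed FBS.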

[16] = qHTS assay for small molecule antagonists of the retinoid-related orphan receptor gamma (ROR-gamma) signaling pathway - cell viability counter screen (AID 720652; active means well fitted curve in the direction sought with a large enough effect in the repeat runs; an effect the other way counts as inactive or inconclusive;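 further: CHO reporter cells with doxycycline-induced ROR-gamma expression; compound exposure lasted 16 hr before ATP read; on the % scale 0 is the no-effect control and ±100 the full control effect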); details: RORgamma reporter cell line viability counter screen; series mostly up to 92.2 µM
Procedure, shortened: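 Steps: seed CHO cells bearing TET-inducible ROR and ROR response element-luciferase; rest 5 hr at 37 C; add compound, then doxycycline; incubate 16 hr; add CellTiter-Glo and read luminescence as ATP-based viability.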

[17] = qHTS assay for small molecule agonists of the antioxidant response element (ARE) signaling pathway measured by Nrf2-dependant transcriptional activity - cell viability counter screen (AID 720653; active means well fitted curve in the direction sought with a large enough effect in the repeat runs; an effect the other way counts as inactive or inconclusive; further: on the % scale 0 is the no-effect control and ±100 the full control effect); details: ARE-bla HepG2 viability, CellTiter-Glo ATP luminescence, 16 h; active compounds read low
Procedure, shortened: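 ARE-bla HepG2 cells (2,000/well) rested 5 hrs at 37C/5% CO2, then exposed to compounds in DMSO for 16 hrs. Viability was read in the same wells as intracellular ATP by luminescence, 30 min at room temperature after reagent addition.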

[18] = qHTS assay for cell viability of HEK293 cells (AID 743288); details: ATP luminescence (CellTiter-Glo), 18 h, active compounds read low; further: on the % scale 0 is the no-effect control and ±100 the full control effect; nearly all actives have a fitted effect of over 50% in size
Procedure, shortened: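 Quantitative high-throughput screen: compounds were pinned onto parental HEK293 cells (2,000 per well) after a minimum 5 h settling at 37 C, incubated 18 h at 37 C, and intracellular ATP measured by luciferase luminescence.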

[19] = qHTS assay for cell viability of the p53RE-bla HCT-116 cell line (AID 743292); details: p53RE-bla HCT-116 viability, ATP luminescence, 16 h; series mostly up to 95 µM; further: on the % scale 0 is the no-effect control and ±100 the full control effect; nearly all actives have a fitted effect of over 55% in size
Procedure, shortened: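 After plating at 4,000 cells per well and a 5 h rest at 37 C, HCT-116 cells carrying p53RE-bla received test chemicals in DMSO. Sixteen hours later at 37 C, CellTiter-Glo was added and luminescence recorded following 30 min at room temperature.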

[20] = qHTS assay for small molecule activators of the human pregnane X receptor (PXR) signaling pathway (AID 720659; call rule not given here; further: 0% is about no effect); details: DPX-2 HepG2 CYP3A4-luciferase, 24 h; series mostly up to 92.3 µM

Measured: max response

C=C(C)[C@H]1CC=C(C)C(=O)C1
inactive: [1] | [2] | [3] | [4] | [5] | [6] | [7] | [8] | [9] | [10] | [11] | [12] | [13] | [14] | [15] | [16] | [17] -9.52% and 8.39% | [18] -10.1% and -1.01% | [19] | [20]
